Compounds with a hit are over-represented: about 10% of the library has one in this group of screens.
GLS inhibitor – blocks human kidney-isoform glutaminase activity | 410,000 tested, 0.21% active | Potency, µM (top dose mostly 45.5 µM), for the others: top-dose activity change, negative = inhibition, most hits filed as inhibitors | AID 624170 | O94925 | GLS enzymatic activity, qHTS titration; also: % is scaled to controls: 0 for no effect and ±100 for the full control effect
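Enzyme dispensed in phosphate buffer (45 mM, pH 8.2, 0.02% Tween-20), compounds pinned in, then 1 mM L-glutamine solution and the glutamate oxidase–HRP–Amplex Red mix added; fluorescence read immediately and again after 30 min at room temperature.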
G9a block – G9a (human) methyltransferase inhibition; Q96KQ7; G9a H3K9 monomethylation, AlphaScreen, 2 h; Potency, µM (series often up to 102 µM), for the others: at the top dose activity, negative = inhibition, most hits filed as inhibitors; 350,000 tested, 8.8% active; also: % is scaled to controls: 0 for no effect and ±100 for the full control effect; nearly all actives have a fitted effect of over 75% in size
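G9a (20 nM) was preincubated 15 min with compound, then reacted 2 h at room temperature with 500 nM biotin-H3K9 peptide and 20 µM SAM. Monomethyl-H3K9 detected by AlphaScreen using anti-H3K9me1 antibody.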
HP1b chromo inh – HP1-beta chromodomain-methylated histone interaction inhibition; P83916; AlphaScreen HP1-beta / biotin-H3K9me3 peptide binding; Potency, µM (top dose mostly 114 µM), inactives show at the highest dose activity change, negative = inhibition, actives largely listed as inhibitors; 390,000 tested, 0.56% active; AID 540317; also: nearly all actives have a fitted effect of over 70% in size
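AlphaScreen: HP1-beta (50 nM) preformed 30 min with biotin-H3(1-18)K9me3 peptide (50 nM) in PBS pH 7.4, 0.01% Tween-20. Compound added for 30 min at RT, then streptavidin donor/nickel chelate acceptor beads (10 ug/mL) for 30 min.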
BAZ2B inh – BAZ2B (human) inhibition; AlphaScreen BAZ2B-H3K14Ac peptide displacement; 360,000 tested, 4.4% active; Q9UIF8; Potency, µM (doses to about 114 µM), without a hit: at the top dose activity change, negative = inhibition, most hits filed as inhibitors; also: % is scaled to controls: 0 for no effect and ±100 for the full control effect; nearly all actives have a fitted effect of over 60% in size
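AlphaScreen displacement of biotin-H3(5-23)K14Ac peptide (50 nM final) from BAZ2B (50 nM final) in PBS pH 7.4, 0.01% Tween-20; complex preformed 30 min RT, then compounds (top 110 uM) 30 min RT, beads 20 min dark.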
JMJD2A Tudor inh – JMJD2A Tudor domain (human) inhibition; O75164; AlphaScreen JMJD2A-Tudor / H3K4me3 peptide binding; 390,000 tested, 4.4% active; Potency, µM (series often up to 114 µM), inactives show at the highest dose activity change, negative = inhibition, most hits filed as inhibitors; also: % is scaled to controls: 0 for no effect and ±100 for the full control effect; nearly all actives have a fitted effect of over 50% in size
* hit, by the source's call; ? = inconclusive; . = no result given; ! = not confirmed by another sample; [ ] = dose if it differs, or a comment. Calls follow the shape of the dose curve; as a rule, active = well fitted curve in the direction sought with a large enough effect; inconclusive = small, poorly fitted or top-dose-only effect, or another doubt; inactive = no such curve, though single readings can be large; an effect the other way counts as inactive or inconclusive. Potency is read from the fitted curve at half-maximal effect.

SMILES	GLS inhibitor	G9a block	HP1b chromo inh	BAZ2B inh	JMJD2A Tudor inh
CCOC(=O)c1ccc(N=Cc2c(O)n(-c3ccc(OC)cc3)c(=S)[nH]c2=O)cc1	0%	-5%[0.501 µM]	17%	?	-26%
CCc1sc(C(=O)N2CCC3(CC2)OCCO3)cc1Br	-3%	14%[12.7 µM]	18%	-5%	-5%
CCCCCn1c(NC(=O)c2ccco2)c(C(=O)OCC)c2nc3ccccc3nc21	-10%	50µM*	?	7%	?
CCCCC/C=C\C/C=C\C/C=C\C/C=C\CCCCOC(CO)CO	.	17%[59 µM]	.	.	.
NC(=O)OCCCc1ccccc1	-7%	11%[59 µM]	14%	.	-17%
CNCC(O)c1cccc(OC(=O)c2ccccc2C)c1 (centres undefined)	-21%	56µM*	54%	-1%	26%[11.4 µM]
Cc1ccc(S(=O)(=O)NC(Cc2cnc[nH]2)C(=O)O)cc1 (centres undefined)	11%	?	12%	-25%	13µM*
Cc1nn(Cc2ccccc2)c(C)c1C(=O)OCC(=O)NCc1ccco1	10%	?	15%	-18%	2%
CCCc1[nH]nc2c1C(c1cc(OC)cc(OC)c1)C(C#N)=C(N)O2 (centres undefined)	70%	-20%	41%	?	-6%
COc1ccc(Cc2c(O)[nH]c(=S)[nH]c2=O)cc1	?	7.9µM*	-8%	1%	?
O=C(O)c1ccccc1NS(=O)(=O)c1cccc(N=Nc2c(O)[nH]c(=S)[nH]c2=O)c1	24%	50µM*	-18%	-12%	-17%
CC1=NN=C(c2ccc(N)cc2)c2cc3c(cc2C1)OCO3	5%	7.5µM*!	23%	?	?
COc1ccc(OC)c(CC(=O)N(C)C2CCCN(Cc3ccccc3F)C2)c1 (centres undefined)	0%	.	6%	?	-23%
C=CCN1CCc2cccc3c2C1Cc1ccc(O)c(O)c1-3 (centres undefined)	.	0.35µM*	.	.	.
CC1CN=C(NCc2ccccc2Cl)S1 (centres undefined)	2%	0%	20%	9%	-11%
COC(=O)C1=C(c2ccc(-c3ccccc3)c(F)c2)C[C@@H]2CC[C@H]1N2C(=O)NCCOc1ccccc1	4%	18%[2.33 µM]	18%	5%	-21%
CN1C(=O)C(=Cc2coc3ccccc3c2=O)C(=O)N(C)C1=O	26%	32µM*	15%	-4%	-18%
COc1ccc(-c2nn(CCC#N)cc2C(=O)NCc2ccccc2)cc1OC	-2%	9%	24%	3%	3%
Cc1cc(OCC(=O)N[C@@H](Cc2ccccc2)C(=O)O)c2c3c(c(=O)oc2c1)CCC3	?	16%[12.7 µM]	52%	-7%	-10%
CCN(CCO)c1ccc(N=Cc2c(O)n(C)c(=S)[nH]c2=O)cc1	23%	35µM*	14%	56µM*	?
O=c1[nH]c(=S)n(C2CC2)c(O)c1C=NCc1ccc(F)cc1	1%	-26%	24%	14%	-7%
COc1ccc2c(c1)NP(=S)(c1ccccc1)N2C (centres undefined)	8%	.	35µM*	.	50µM*
CCOC(=O)c1c(C)n(CCN2CCN(C)CC2)c2ccc(OC)cc12	14%	?	?	-34%	18µM*
COc1ccc2c3c1O[C@H]1C(=O)CC[C@H]4[C@@H](C2)N(C)CC[C@]314	0%	24%[59 µM]	24%	.	-34%
CCCn1cc(C(=O)O)cn1	0%	-6%	19%	-9%	-7%
SMILES	GLS inhibitor	G9a block	HP1b chromo inh	BAZ2B inh	JMJD2A Tudor inh
O=c1c2ccccc2nc(/C=C\c2ccccc2[N+](=O)[O-])n1-c1ccccc1O	1%	?	?	?	?
O=C(O)CSCC(=O)N(Cc1ccccc1)c1nc(-c2ccccc2)c(-c2ccccc2)s1	10%	?	-22%	50µM*	56µM*
COc1ccc(-c2nn(CCC#N)cc2C(=O)Nc2ccccc2)cc1OC	10%	-5%	23%	6%	-3%
CC1(C)CSC(=NCc2ccccc2)N1	5%	6%	22%	-2%	-16%
O=C(Cn1ccc2ccccc2c1=O)NCC(=O)N1CCC2(CC1)OCCO2	-6%	-19%	36%	-1%	-1%
NC(=O)C1(N2CCCCC2)CCN(Cc2ccccc2)CC1	-3%	-7%[59 µM]	28%	1%	-11%
CCOC(=O)C(=O)NC1CCSC1=O (centres undefined)	4%	50µM*	3%	11%	-5%
O=C1NC(=O)C(Nc2ccc(Cl)c(Cl)c2)C(=O)N1	18%	.	13%	.	32µM*
O=C1NC(=O)N(c2ccc3c(c2)OCO3)C(=O)/C1=C/c1ccc(N2CCCC2)o1	3%	?	24%	-35%	-2%
CC(=O)Nc1nnc(CCN(CCc2nnc(NC(C)=O)s2)[N+](=O)[O-])s1	1%	.	44%	-11%	3%
COC(=O)C1=C(c2cccc(OC)c2OC)C[C@@H]2CC[C@H]1N2C(=O)N1CCOCC1	-4%	.	32%	.	-4%
COc1cc(/C=C2\C[C@H]3[C@@H]4CC=C5C[C@@H](N6CCCC6)CC[C@]5(C)[C@H]4CC[C@]3(C)[C@H]2O)cc(OC)c1OC	?	.	-8%	.	-20%
C=C[C@H]1CN2CC[C@H]1C[C@@H]2[C@@H](O)c1ccnc2ccccc12	-3%	-18%[59 µM]	17%	-6%	-8%
COc1cc(CCN)ccc1O	81%	-24%[59 µM]	61%	9%	-7%
CCP(=S)(CC)c1ccc(N(C)C)cc1	4%	-31%	-1%	-13%	-14%
FC(F)(F)c1cccc(C2NCc3ccccc3-n3cccc32)c1 (centres undefined)	-7%	?	4%	?	?
COc1cc(/C=C2\C(=O)NC(=O)N(c3ccccc3)C2=O)cc(OC)c1O	46%	?	21%	?	-19%
C#C[C@]1(O)CC[C@H]2[C@@H]3CCC4=Cc5nc6nc7ccccc7n6cc5C[C@]4(C)[C@H]3CC[C@@]21C	0%	25µM*	40%	3%	-6%
O=C1C=CC(=O)C(Cl)=C1	.	0.71µM*	.	.	.
O=C1C=C2C=C[C@H]3C[C@]2(O1)[C@@H]1CCCCN13	12%	-8%	30%	3%	-11%
C[C@]12C/C(=C/O)C(=O)C[C@@H]1CC[C@@H]1[C@@H]2CC[C@@]2(C)[C@H]1CC[C@]2(C)O	-7%	18µM*	.	.	.
Cc1ccc(-n2c(C)cc(/C=C3/C(=O)NC(=O)N(Cc4ccco4)C3=O)c2C)cc1	9%	?	-14%	35µM*	?
